These results are taken from PubChem BioAssay.

The nature of test [1]: anti-His antibody binders, primary screen, artefact control for SMM control protein annotation, biochemical, small-molecule microarray, 635 nm fluorescence (AID 1128).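 Further: score merges feature fluorescence with signal-to-noise for each printed compound spot.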 The conditions noted are these: anti-His Alexa647 antibody binding, higher = more signal.
The subject of test [2] is Human papillomavirus type 1a E7 protein (residues 1-88). The test can be described thus: HPV1a E7 small-molecule binders, primary screen, biochemical, small-molecule microarray, residues 1-88, 635 nm (AID 1129). The conditions noted are these: small-molecule microarray binding, fluorescence 635 nm; higher = more signal.
Test [3] concerns the target Focal adhesion kinase 1 (Homo sapiens) (UniProt Q05397). The test can be described thus: small-molecule microarray binders of FAK, primary screen, biochemical, 635/667 nm fluorescence, BSA, DTT (AID 1130).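 Further: composite of spot emission at 667 nm and signal to noise over triplicate slides.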 The conditions noted are these: PTK2 binding, 635 nm fluorescence, higher = more signal.
The test system of test [4] is Fibrinogen (Alexa647-labelled). The test can be described thus: fibrinogen binders on compound microarrays, profiling panel, artefact control for SMM control-protein annotation, biochemical, small-molecule microarray, 635/667 nm fluorescence (AID 1131).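 Further: z-score merges 667 nm fluorescence with per-spot signal-to-noise over triplicate slides.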 Conditions: fibrinogen-A647 binding fluorescence, higher = more signal.
The target in test [5] is Follistatin (Homo sapiens) (UniProt P19883). The test can be described thus: follistatin binders on small-molecule microarrays, primary screen, biochemical, small-molecule microarray, 635/667 nm fluorescence (AID 1132). The conditions noted are these: FST binding, 635 nm fluorescence, higher = more signal.
Chain of Follistatin (Homo sapiens) (P19883 whole entry, looked up): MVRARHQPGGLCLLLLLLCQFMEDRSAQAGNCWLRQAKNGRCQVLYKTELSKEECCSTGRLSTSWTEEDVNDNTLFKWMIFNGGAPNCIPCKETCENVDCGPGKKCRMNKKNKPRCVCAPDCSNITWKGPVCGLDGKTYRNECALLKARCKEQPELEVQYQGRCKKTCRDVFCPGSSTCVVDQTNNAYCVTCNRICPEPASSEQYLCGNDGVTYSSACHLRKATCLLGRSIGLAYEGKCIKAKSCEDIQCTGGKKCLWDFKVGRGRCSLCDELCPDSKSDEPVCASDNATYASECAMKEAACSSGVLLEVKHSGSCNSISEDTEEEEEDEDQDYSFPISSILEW
In test [6] the target is Fibroblast growth factor 2 (Homo sapiens) (UniProt P09038). The test can be described thus: FGF2 binders on small-molecule microarrays, primary screen, biochemical, small-molecule microarray, 635/667 nm fluorescence (AID 1133). Conditions: small-molecule microarray binding, FGF2, fluorescence 635/667; higher = more signal.
Chain of Fibroblast growth factor 2 (Homo sapiens) (P09038 whole entry, looked up): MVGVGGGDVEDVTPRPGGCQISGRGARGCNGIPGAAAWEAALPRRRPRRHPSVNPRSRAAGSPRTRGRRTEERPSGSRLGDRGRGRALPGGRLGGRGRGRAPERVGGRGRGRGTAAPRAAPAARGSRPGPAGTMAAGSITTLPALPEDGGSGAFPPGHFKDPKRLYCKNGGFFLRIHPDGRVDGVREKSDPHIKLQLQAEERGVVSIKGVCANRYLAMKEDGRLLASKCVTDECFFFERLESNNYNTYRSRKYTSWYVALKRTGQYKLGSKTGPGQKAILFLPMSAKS
The nature of test [7]: mitochondrial membrane potential change in A549 cells, profiling panel, cell-based, JC-1 fluorescence, basal, 24 h, 100 nL (AID 1138).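 Further: A549 lung adenocarcinoma cells under basal conditions with no added stimulus; test concentration not given here.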 Conditions: higher = more signal.
Another test relates to Lefty1. The test can be described thus: Lefty1 binders on small-molecule microarrays, primary screen, biochemical, small-molecule microarray, 635/667 nm fluorescence (AID 1139). The conditions noted are these: small-molecule microarray binding, fluorescence 635/667; higher = more signal.
In test [8] the test system is wheat germ agglutinin (Triticum aestivum), Alexa647-labelled. The test can be described thus: wheat germ agglutinin binders on compound microarrays, profiling panel, artefact control for SMM control-protein annotation, biochemical, small-molecule microarray, 635/667 nm fluorescence (AID 1140).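 Further: score merges 667 nm feature emission with signal to noise over triplicate slides.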 The conditions noted are these: WGA-A647 binding, 635 nm fluorescence, higher = more signal.

Test [9] has as its target Luciferin 4-monooxygenase (Photinus pyralis) (UniProt P08659). The test can be described thus: firefly luciferase enzyme inhibitors, primary screen, biochemical, luminescence, purified enzyme, 2006 set (AID 1141).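 Further: cell-free assay with purified firefly luciferase at 100 ng per well in PBS; test concentration not given here.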 Conditions: SteadyGlo luminescence, 30 min, higher = more signal, called active from +8 up or from −8 down.
Test [10] deals with Wnt5a (protein binding on small-molecule microarray). The test can be described thus: Wnt5a binders on small-molecule microarray, primary screen, biophysical, 635/667 nm fluorescence (AID 1142).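 Further: fluorescence read at 667 nm with signal to noise per printed feature.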 Conditions: 635 nm fluorescence, higher = more signal.
Test [11] is described as follows: cell viability in Huh7 cells, primary screen, cytotoxicity control for HCV replication inhibitor project, CellTiter-Glo luminescence, basal, 48 h (AID 1143).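 Further: Huh7 hepatoma cells carrying a hepatitis C replication reporter with no stimulus; test concentration not given here.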 Conditions: Huh7 HCV replicon, higher = more signal, called active from +8 up or from −8 down. On the technique in general: ATP-based viability assays read luminescence as a measure of living cells.
Test [12] can be described thus: P. aeruginosa biofilm formation inhibitors, primary screen, PAO1 strain, BacTiter-Glo luminescence, LB-PBS (AID 1144). Conditions: 12 h, higher = more signal.
A short description of test [13]: CREB reporter modulators without forskolin, primary screen, cell-based, PC12, CRE-LacZ reporter, unstimulated (AID 1145). Conditions: no forskolin, luminescence, 4.5 h, higher = more signal, called active from +8 up or from −8 down.
Test [14] can be described thus: CREB reporter modulators under forskolin, primary screen, cell-based, PC12, CRE-LacZ reporter, forskolin-stimulated (AID 1146).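 Further: PC12 cells with 6xCRE LacZ reporter stimulated by forskolin 10 µM; beta-galactosidase reporter signal reflecting CREB driven transcription.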 The conditions noted are these: luminescence, 4.5 h, higher = more signal, called active from +8 up or from −8 down.
Test [15] has as its target Streptavidin (Streptomyces avidinii) (UniProt P22629). The test can be described thus: streptavidin binders on small-molecule microarray, primary screen, artefact control for SMM compound annotation, biophysical, 635/667 nm fluorescence (AID 1147).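 Further: signal reflects streptavidin binding to arrayed compounds as a control protein.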 The conditions noted are these: streptavidin binding, higher = more signal.
A short description of test [16]: small-molecule binders of probe aInhba, primary screen, biochemical, small-molecule microarray, 635/667 nm fluorescence (AID 1148).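 Further: score merges 667nm spot fluorescence with signal-to-noise for antibody binding to printed compounds.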 Conditions: higher = more signal.
For test [17], the target named is Torsin-1A (Homo sapiens) (UniProt O14656). The test can be described thus: torsin A binders from cell lysate, primary screen, small-molecule microarray, wild-type, 635/667 nm (AID 1149). The conditions noted are these: COS7 hTOR1A-WT lysate, 635 nm fluorescence, higher = more signal.
Chain of Torsin-1A (Homo sapiens) (O14656 whole entry, looked up): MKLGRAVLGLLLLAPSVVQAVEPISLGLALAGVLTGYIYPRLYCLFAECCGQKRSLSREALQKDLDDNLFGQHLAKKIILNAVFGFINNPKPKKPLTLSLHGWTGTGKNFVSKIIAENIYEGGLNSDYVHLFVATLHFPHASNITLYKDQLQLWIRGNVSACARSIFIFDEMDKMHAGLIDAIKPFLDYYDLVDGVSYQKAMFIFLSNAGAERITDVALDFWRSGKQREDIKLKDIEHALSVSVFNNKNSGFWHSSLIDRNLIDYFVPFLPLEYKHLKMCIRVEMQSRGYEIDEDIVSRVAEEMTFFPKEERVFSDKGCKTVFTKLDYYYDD
For test [18] the target is unchanged. The test can be described thus: small-molecule binders of mutant TOR1A in lysate, primary screen, cell lysate, small-molecule microarray, COS7 lysate, 635/667 nm fluorescence (AID 1150).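 Further: score pools 667 nm emission and signal to noise measuring lysate protein binding.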 Conditions: COS7 hTOR1A mutant lysate, 635 nm fluorescence, higher = more signal.
Test [19] deals with Sonic hedgehog protein (Shh). The test can be described thus: small-molecule binders of Shh protein, primary screen, biochemical, small-molecule microarray, 635/667 nm fluorescence (AID 1151).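 Further: Shh protein binding to compounds spotted on small-molecule microarray slides; score combines spot fluorescence intensity with signal-to-noise across triplicate slides.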 The conditions noted are these: small-molecule microarray binding, 635 nm fluorescence; higher = more signal.

Calls of active or inactive are those of the source. Unless noted, how the calls were made is not given here.

Chain of Focal adhesion kinase 1 (Homo sapiens) (Q05397 whole entry, looked up): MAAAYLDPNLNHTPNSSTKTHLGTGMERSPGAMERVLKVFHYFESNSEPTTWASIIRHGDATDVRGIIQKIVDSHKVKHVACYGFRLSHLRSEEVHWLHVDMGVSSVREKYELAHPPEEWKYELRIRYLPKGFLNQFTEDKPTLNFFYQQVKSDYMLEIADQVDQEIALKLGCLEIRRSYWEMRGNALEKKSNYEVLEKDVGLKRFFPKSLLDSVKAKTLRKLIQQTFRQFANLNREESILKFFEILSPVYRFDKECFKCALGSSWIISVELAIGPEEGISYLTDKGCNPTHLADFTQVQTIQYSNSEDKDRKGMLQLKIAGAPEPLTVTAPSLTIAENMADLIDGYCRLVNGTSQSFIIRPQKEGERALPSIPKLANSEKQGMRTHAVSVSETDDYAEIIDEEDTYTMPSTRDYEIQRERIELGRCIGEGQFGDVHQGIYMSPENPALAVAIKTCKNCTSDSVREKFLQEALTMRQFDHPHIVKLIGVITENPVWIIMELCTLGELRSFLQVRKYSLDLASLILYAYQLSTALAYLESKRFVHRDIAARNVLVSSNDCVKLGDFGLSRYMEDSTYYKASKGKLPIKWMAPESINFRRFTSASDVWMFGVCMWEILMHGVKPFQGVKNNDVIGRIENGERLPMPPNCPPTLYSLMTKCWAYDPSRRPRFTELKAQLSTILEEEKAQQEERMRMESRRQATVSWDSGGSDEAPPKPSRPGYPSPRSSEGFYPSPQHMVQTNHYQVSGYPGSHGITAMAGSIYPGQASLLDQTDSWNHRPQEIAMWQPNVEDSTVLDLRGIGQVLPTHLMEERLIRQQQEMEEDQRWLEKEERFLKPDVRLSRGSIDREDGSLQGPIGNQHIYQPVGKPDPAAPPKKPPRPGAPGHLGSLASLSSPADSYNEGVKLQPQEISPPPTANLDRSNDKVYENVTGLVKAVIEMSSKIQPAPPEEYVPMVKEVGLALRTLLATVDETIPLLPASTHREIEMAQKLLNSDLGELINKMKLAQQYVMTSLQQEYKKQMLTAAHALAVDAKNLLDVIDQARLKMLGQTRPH
Chain of Luciferin 4-monooxygenase (Photinus pyralis) (P08659 whole entry, looked up): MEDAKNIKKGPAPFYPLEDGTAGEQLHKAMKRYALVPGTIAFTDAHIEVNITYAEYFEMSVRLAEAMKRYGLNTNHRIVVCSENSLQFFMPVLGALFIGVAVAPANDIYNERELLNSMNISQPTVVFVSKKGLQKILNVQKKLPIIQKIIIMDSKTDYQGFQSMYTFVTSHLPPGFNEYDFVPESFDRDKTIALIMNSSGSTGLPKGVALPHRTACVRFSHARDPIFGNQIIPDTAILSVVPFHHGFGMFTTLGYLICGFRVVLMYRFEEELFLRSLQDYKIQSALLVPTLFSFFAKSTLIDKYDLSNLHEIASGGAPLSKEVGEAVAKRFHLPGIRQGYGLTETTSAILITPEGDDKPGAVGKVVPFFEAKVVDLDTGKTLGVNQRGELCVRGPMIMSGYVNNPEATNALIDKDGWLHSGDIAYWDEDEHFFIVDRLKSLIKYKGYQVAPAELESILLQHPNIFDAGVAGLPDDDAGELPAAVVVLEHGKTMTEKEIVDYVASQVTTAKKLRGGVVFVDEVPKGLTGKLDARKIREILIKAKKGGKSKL
Chain of Streptavidin (Streptomyces avidinii) (P22629 whole entry, looked up): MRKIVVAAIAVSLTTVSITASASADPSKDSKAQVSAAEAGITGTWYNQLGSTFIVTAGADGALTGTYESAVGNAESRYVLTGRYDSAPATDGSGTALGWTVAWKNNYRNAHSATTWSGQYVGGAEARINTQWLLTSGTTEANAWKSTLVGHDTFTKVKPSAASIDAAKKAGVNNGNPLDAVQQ

Regarding `O=C1OCCC=C[C@H]2OC34C=CCN(c5ccc(Cl)cc5)C(=O)[C@H]3N(CCO)C(=O)[C@@H]4C12` (stereo not given in full), the composite z-score in test [1] is -0.656; in [2] it was -0.574; in test [3], -0.732; in test [4], -0.262; in test [5], -0.367; in test [6], -1.14. Moreover, the composite z-score in the test on Lefty1 is -0.837; in test [8], -0.524; in test [10], -0.524; in test [15], -1.23; in [16], -0.159; with Torsin-1A (Homo sapiens) [17], -1.97. In addition, the composite z-score is -0.0899 with Torsin-1A (Homo sapiens) [18] and -0.524 in test [19]. Moreover, the z-score in test [7] was -0.0109; in test [9], -0.381 (inactive); in [11] it was 0.373 (inactive); in [12], 0.108 (inactive); in [13], -0.228 (inactive); in test [14], -0.256 (inactive).
`COc1cc2c(cc1O)C(c1ccc(CN3CCCC3)cc1)N(Cc1ccc([N+](=O)[O-])o1)CC2` (stereo not given): the composite z-score was 0.27 in [1]; -0.96 in [2]; -0.537 in test [3]; 0.121 in [4]; -0.147 in [5]; 0.253 in [6]. The composite z-score was -0.606 in the test on Lefty1; 0.522 in test [8]; -0.176 in test [10]; -0.231 in test [15]; -0.105 in test [16]; 0.714 with Torsin-1A (Homo sapiens) [17]. In addition, the composite z-score with Torsin-1A (Homo sapiens) [18] was 0.623; in test [19], -0.0987. Further, the z-score in [7] was 1; in test [9], -0.659 (inactive); in test [11] it was -0.192 (inactive); in test [12] it was 0.85 (inactive); in [13], 0.299 (inactive); in test [14] it was 0.292 (inactive).
`CN(C)CCCNC(=O)[C@@H]1c2ccccc2C(=O)N(C2Cc3ccccc3C2)[C@H]1c1ccc(CO)cc1`: the composite z-score was 0.0265 in test [1]; 1.11 in [2]; 0.726 in test [3]; 0.784 in [4]; 0.27 in test [5]; -0.139 in [6]. For the same molecule, the composite z-score in the test with Lefty1 is -0.199; in [8], 0.164; in [10] it was -0.128; in test [15] it was 0.359; in test [16], 0.217; with Torsin-1A (Homo sapiens) [17], 0.798. Besides, the composite z-score in the test with Torsin-1A (Homo sapiens) [18] was determined as 0.802; in test [19], 0.318. For the same molecule, the z-score is 2.07 in test [7]; -0.825 (inactive) in [9]; -0.701 (inactive) in test [11]; 0.491 (inactive) in test [12]; -0.502 (inactive) in test [13]; -1.14 (inactive) in test [14].
Regarding `COCCOC(=O)N1C(=O)[C@@]2(c3cc(C#Cc4ccc(OC)cc4)ccc31)[C@H](C(=O)N1CCCCCCC1)[C@H]1C(=O)O[C@H](c3ccccc3)[C@H](c3ccccc3)N1[C@@H]2c1ccccc1OCCO`, the composite z-score in [1] is 0.32; in test [2], 1.21; in test [3] it was 0.628; in [4], 0.495; in [5], 1.49; in test [6] it was 1.54. The composite z-score is 1.62 in the test with Lefty1; 0.614 in test [8]; 1.15 in [10]; 1.53 in [15]; 1.59 in [16]; 1.43 with Torsin-1A (Homo sapiens) [17]. Further, the composite z-score with Torsin-1A (Homo sapiens) [18] was determined as 1.18; in test [19], 1.9. Also, the z-score in test [7] is -0.864; in test [9] it was 0.197 (inactive); in [11], -0.751 (inactive); in test [12], -1.4 (inactive); in test [13], -1.42 (inactive); in test [14], 0.323 (inactive).
For `C=CCC(OC(C)=O)[C@@H]1[C@@H](N(Cc2ccc(-c3cccc(C(F)(F)F)c3)o2)C(=O)c2cccc3ccccc23)c2cc(OCCCO)ccc2N1C(=O)c1ccc2ccccc2c1` (stereo not given in full), the composite z-score in [1] was 0.272; in test [2] it was -0.582; in test [3], -0.118; in test [4] it was -0.425; in test [5], 0.839; in test [6], 0.101. Further, the composite z-score was 0.429 with Lefty1; 0.0578 in test [8]; -0.12 in [10]; -0.332 in test [15]; -0.118 in [16]; -0.0205 in the test with Torsin-1A (Homo sapiens) [17]. Besides, the values for the composite z-score (with Torsin-1A (Homo sapiens) [18]; in test [19]) were -0.0418 and 1.23, respectively. Also, the z-score is -0.251 in [7]; 1.05 (inactive) in test [9]; -1.6 (inactive) in test [11]; -0.924 (inactive) in test [12]; -0.71 (inactive) in test [13]; 0.942 (inactive) in [14].
